Reference: PubChem BioAssay (NCATS)
Inconclusive results are not listed. A call without a number means that no potency is given here. The source made the active and inactive calls. Calls follow the shape of the dose curve; as a rule, active = well fitted inhibition curve with a large enough effect; inconclusive = small, poorly fitted or top-dose-only effect; inactive = flat fitted curve, though single readings scatter.

tested on: MKL-2; test: qHTS assay to identify novel small-molecules to repurpose for Merkel cell carcinoma treatment (AID 1296009); conditions: MCC and control cell lines, CellTiter-Glo viability, 72 h; series mostly up to 46 µM; also: nearly all actives have a fitted effect of over 60% in size
Outline: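 Viability readout: ATP luminescence (CellTiter-Glo) after 72 hr drug exposure at 37 degree celsius. Dose-response format was 8 points for NPC and 11 points for MIPE; data normalized to in-plate controls.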
Potency is read from the fitted curve at half-maximal effect.

Question: How did the Potency turn out when `OC[C@H]1O[C@@H](OCCc2ccc(O)cc2)[C@H](O)[C@@H](O)[C@H]1O` was run?
Answer: The Potency was “inactive”.

Question: Which Potency does the source give for `CC(C)(OCc1nn(Cc2ccccc2)c2ccccc12)C(=O)O` here?
Answer: Its Potency is “inactive”.

Question: Which Potency does the source give for `c1ccc(-c2oc3ncnc(NC[C@@H]4CCCO4)c3c2-c2ccccc2)cc1` here?
Answer: Its Potency is “inactive”.

Question: For `O=C(O)Cc1cccc(OCCCN(Cc2cccc(C(F)(F)F)c2Cl)CC(c2ccccc2)c2ccccc2)c1`, which Potency is on record?
Answer: The Potency was “inactive”.

Question: For `CC(C)N(CCCNC(=O)Nc1ccc(C(C)(C)C)cc1)C[C@H]1O[C@@H](n2cc(Br)c3c(N)ncnc32)[C@H](O)[C@H]1O`, which Potency is on record?
Answer: Its Potency is “inactive”.

Question: How did the Potency turn out when `CC(C)(O)CC(=O)NCCn1ccc2ncnc(Nc3ccc(Oc4cccc(C(F)(F)F)c4)c(Cl)c3)c21` was run?
Answer: The Potency was “inactive”.

Question: With `CC(=O)Nc1cccc(-n2c(=O)n(C3CC3)c(=O)c3c(Nc4ccc(I)cc4F)n(C)c(=O)c(C)c32)c1` as the molecule, how does the Potency read?
Answer: Its Potency is “inactive”.

Question: How did the Potency turn out when `C=CCc1cccc(C=NNC(=O)CN2CCN(Cc3ccccc3)CC2)c1O` was run?
Answer: The Potency was 16.6 µM (active).

Question: `CN1CCN(c2cccc(Nc3nc4c(-c5ccc(S(C)(=O)=O)cc5)cccn4n3)c2)CC1` was tested. Which Potency did it give?
Answer: The Potency was “inactive”.

Question: For `CCCCn1c(=O)n(Cc2ccccc2F)c(=O)c2[nH]c(Cc3ccc(NC(C)=O)cc3)nc21`, which Potency is on record?
Answer: Its Potency is “inactive”.

Question: For `CC1CCN(c2cc(N3CCN(C)CC3)ccc2NC(=O)c2cc(C#N)c[nH]2)CC1`, which Potency is on record?
Answer: Its Potency is “inactive”.

Question: With `Cc1nc(C(=O)NCC(=O)O)c(O)c2ccc(Oc3ccccc3)cc12` as the molecule, how does the Potency read?
Answer: The Potency was “inactive”.

Question: Which Potency does the source give for `Cc1cnc(Nc2cccc(CN3CCOCC3)c2)nc1Nc1cccc(S(=O)(=O)NC(C)(C)C)c1` here?
Answer: The Potency was “inactive”.

Question: `CCCCc1ccc(NS(=O)(=O)c2ccc(C)c(C(=O)N3CCN(c4cccc(C)c4C)CC3)c2)cc1` was tested. Which Potency did it give?
Answer: Its Potency is “inactive”.
